High-throughput results from PubChem.
Mcl1 Noxa PPI: Mcl-1/Noxa binding inhibitors, primary screen, biochemical, TR-FRET, 1536-well. inhibition, % at 21.7 µM. actives 1.5% (n = 220,000). TR-FRET Mcl-1/Noxa peptide binding, 2 h;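 active means compounds that cut the protein-peptide binding signal by more than 50% relative to plate controls in a single-dose test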;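 further: His-tagged Mcl-1 with rhodamine Noxa BH3 peptide and terbium anti-His antibody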
Target sequence (Q07820 whole entry, looked up): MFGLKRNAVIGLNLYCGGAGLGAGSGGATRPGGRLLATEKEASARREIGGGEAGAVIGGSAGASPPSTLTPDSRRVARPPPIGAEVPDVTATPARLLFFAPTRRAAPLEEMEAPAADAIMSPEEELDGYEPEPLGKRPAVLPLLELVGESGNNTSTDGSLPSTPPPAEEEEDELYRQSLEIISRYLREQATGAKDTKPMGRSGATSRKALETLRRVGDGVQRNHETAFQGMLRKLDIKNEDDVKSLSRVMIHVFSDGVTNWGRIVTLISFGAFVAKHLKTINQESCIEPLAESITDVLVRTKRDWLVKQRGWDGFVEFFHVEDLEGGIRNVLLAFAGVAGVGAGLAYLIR
14-3-3 Bad PPI: inhibitors of 14-3-3 zeta/Bad binding, primary screen, biochemical, TR-FRET, bovine 14-3-3 zeta. inhibition, % at 21.7 µM. TR-FRET 14-3-3zeta/Dy647-pBad peptide displacement, 1 h. actives 0.71% (n = 220,000). 14-3-3 protein zeta/delta (Bos taurus), P63103;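 active means inhibition above about 70%, limit read from the data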
Target sequence (P63103 whole entry, looked up): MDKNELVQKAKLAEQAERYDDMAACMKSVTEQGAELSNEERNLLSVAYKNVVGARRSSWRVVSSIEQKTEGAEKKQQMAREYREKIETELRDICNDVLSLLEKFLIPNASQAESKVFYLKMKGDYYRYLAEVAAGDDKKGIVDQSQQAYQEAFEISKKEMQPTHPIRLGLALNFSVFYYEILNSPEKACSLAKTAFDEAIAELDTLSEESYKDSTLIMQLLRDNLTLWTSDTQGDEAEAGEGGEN
Mcl1 Bid PPI: Mcl-1/Bid binding inhibitors, primary screen, biochemical, TR-FRET, 1536-well. Induced myeloid leukemia cell differentiation protein Mcl-1 (Homo sapiens), Q07820. TR-FRET Mcl-1/Bid-Dy647 peptide binding. inhibition, % at 21.7 µM. actives 0.97% (n = 220,000). AID 1021, 2008;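 active means compounds that cut the binding signal by more than half at the single screening dose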;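 further: His-tagged Mcl-1 with europium anti-His antibody binding Bid BH3 peptide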
MCL1-BIM inh: inhibitors of MCL1 binding to BIM-BH3, primary screen, biochemical, fluorescence polarization. Induced myeloid leukemia cell differentiation protein Mcl-1 (Homo sapiens), Q07820. GST-MCL1 / FITC-Bim-BH3 fluorescence polarization. inhibition, % at 10.9 µM. actives 0.68% (n = 320,000);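 active means inhibition above the mean inhibition of all tested compounds plus 3 SD, set per campaign, cut at about 40% in these data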;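 further: higher means more loss of mP so more displacement of Bim peptide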
Bim-Mcl-1: inhibitors of Bim peptide binding to Mcl-1, primary screen, biochemical, bead-based flow cytometry, multiplex; Induced myeloid leukemia cell differentiation protein Mcl-1 (Homo sapiens), Q07820; Bim peptide-Mcl-1 binding; inhibition, % at 10 µM; actives 0.1% (n = 190,000); AID 1009, 2008; in the data active means inhibition above about 40%
Numbers stand for hits; – = inactive; · = not tested or not shown; [ ] = remark or other dose. Sampled rows, rich in hits. Any-hit rate of the full collection: about 2.5%.

SMILES	Mcl1 Noxa PPI	14-3-3 Bad PPI	Mcl1 Bid PPI	MCL1-BIM inh	Bim-Mcl-1
Cc1c(Cl)cnc(NC(=O)COC(=O)[C@H](C)NC(=O)c2ccccc2)c1Cl	·	·	·	46	·
CN(/N=C/c1ccncc1)C1=NCCN1	·	·	·	–	·
O=[N+]([O-])c1ccc(-c2cn(-c3ccc(Cl)cc3)c(=S)[nH]2)cc1	90	–	68	–	–
COc1ccc(C(=O)NCCCN2CCCC2=O)cc1	–	–	–	–	–
Cc1ccc2nc(-c3ccccc3)cn2c1	–	–	–	–	–
Cc1ccc(OCC(O)CN2CCN(c3ccccn3)CC2)c(C)c1 (stereo not given)	50.6	–	–	–	–
CC1CN(C2CCN(C(=O)COc3ccc(Cl)cc3)CC2)CC(C)O1 (stereo not given)	–	–	57.3	–	–
NS(=O)(=O)c1ccc(-c2ccc(/C=C3\SC(=S)N(C4CCS(=O)(=O)C4)C3=O)o2)cc1 (stereo not given)	79.0	–	51.1	–	·
CC(C)C(=O)OC/C(O)=C(\C#N)c1nc2ccccc2[nH]1	–	–	–	–	–
CCOC(=O)c1ccccc1NC(=O)c1cn(-c2ccc(C)c(C)c2)c(=O)c2ccccc12	–	–	–	–	–
CSc1ccccc1NC(=O)CN(C)C(C)C(=O)Nc1ccc(C#N)cc1 (stereo not given)	–	–	–	–	–
COc1cc(/C=C/c2nnc3c4ccccc4ncn23)cc(OC)c1OC	52.3	–	–	–	–
O=C(Cc1ccc(Cl)cc1)Nc1ccccc1C(=O)Nc1ccc(C(=O)O)cc1	–	–	–	–	–
O=C(CSc1nnnn1-c1ccc(F)cc1)c1ccc(O)c(O)c1	57	–	–	–	–
Cc1cc(C)cc(N(CC(=O)O)S(=O)(=O)c2c(C)noc2C)c1	·	–	–	–	–
CCOC(=O)c1ccc(NC(=O)Oc2ccccc2)cc1	–	–	100	–	–
Cc1ccc(C(=O)Nc2nnc(NC(=S)Nc3ccccc3)s2)cc1	–	–	–	–	–
COc1cccc(NC(C)(C)c2nnnn2-c2c(C)cccc2C)c1	–	–	52	–	·
O=C(CSc1nc2ccc(Cl)cc2[nH]1)N1CCN(C(=O)c2ccco2)CC1	57.1	–	–	–	–
CC1(c2cccc3ccccc23)NC(=O)N(CC(=O)NC2CCS(=O)(=O)C2)C1=O (stereo not given)	–	–	98	–	–
COC(=O)Cn1cnc2ccccc2c1=O	–	–	–	–	–
C=CCn1c(SCc2ccc(C#N)cc2)nnc1-c1cccc(OC)c1	–	–	95	–	–
Cc1ccc(/C=N/Nc2ccnc3cc(Cl)ccc23)c(C)c1	55.9	–	62.6	–	–
CCOC(=O)C1CCN(Cc2ccc(F)cc2F)CC1	–	76	–	–	–
c1cc2c(cc1NC1CCCCCC1)OCO2	·	·	·	47	·
SMILES	Mcl1 Noxa PPI	14-3-3 Bad PPI	Mcl1 Bid PPI	MCL1-BIM inh	Bim-Mcl-1
O=C(O)CN1C(=O)/C(=C\c2cn(-c3ccccc3)nc2-c2ccccc2)SC1=S	·	·	·	–	·
NS(=O)(=O)c1ccc(CNC(=O)c2cc(-c3ccccn3)nc3ccc(Cl)cc23)cc1	54.4	–	–	44.4	–
Cc1ccc(Sc2cc(C(=O)NCCN(C)C)c3ccccc3n2)cc1	·	·	·	–	·
CC1CN(C(=O)c2cccc(C(=O)N3CC(C)OC(C)C3)c2)CC(C)O1 (stereo not given)	–	–	97	–	–
C/C(=N/NC(=O)c1ccccn1)c1ccc(O)cc1	–	–	96	–	·
CN(CC(=O)O/N=C(\N)c1ccc([N+](=O)[O-])cc1)S(=O)(=O)c1ccccc1	83	–	–	–	95
CCc1ccc(CCC(=O)Nc2ccc(C)cc2C)o1	–	–	84.5	–	–
NS(=O)(=O)c1ccc(NC(=O)N2c3ccccc3Sc3ccccc32)cc1	–	–	–	–	–
O=C(CCC1CCCN(C(=O)CCC(F)(F)F)C1)NCc1ccc(F)c(F)c1 (stereo not given)	52.6	–	–	–	–
COCCn1c(SCC(=O)Nc2ccc(C)cc2C)nc2c(oc3ccccc32)c1=O	–	–	–	–	–
O=C(CNC(=O)C(c1ccccc1)c1ccccc1)N/N=C/c1cccnc1	95.5	–	–	–	·
NS(=O)(=O)c1ccc(NC(=O)/C=C/c2ccc3c(c2)OCO3)cc1	–	–	–	–	–
Cc1cc(NS(=O)(=O)c2ccc(NC(=O)Cc3cccs3)cc2)no1	–	–	–	–	–
C=C(C)Cn1c(Sc2nnc(C)s2)nc2c1c(=O)[nH]c(=O)n2C	–	–	89.1	–	–
C#CCOCCOCCOCCNc1nc(N2CCN(C(=O)[C@H](C)n3cc(CCCN=C(N)N)nn3)CC2)nc(N2CCN(C(=O)[C@H](CCCCN)n3cc(CCCC)nn3)CC2)n1	–	89	72	·	–
COc1ccc(C(=O)/C=C/Nc2cccc(O)c2)cc1	–	–	–	48.3	–
COc1ccc(N2Cc3cccc(C(=O)O)c3C2=O)cc1	78.6	–	–	–	–
O=C1CC(c2ccccc2)NN1 (stereo not given)	·	·	·	–	·
COc1cccc(/C=C2\SC(=S)N(CCC(=O)Nc3ccc(O)cc3)C2=O)c1	·	·	·	–	·
